Results published in PubChem BioAssay (NCATS).
Results filed as inconclusive are left out. The source made the active and inactive calls. The call rests on the fitted dose curve; in most records, active means well fitted inhibition curve with a large enough effect in the repeat runs; inconclusive means weak or mixed curves; inactive means no such curve, though single readings can be large or run the other way.

target: Cytochrome P450 2C9 (Homo sapiens) (UniProt P11712); experiment: Cytochrome P450 family 2 subfamily C member 9 (CYP2C9) small molecule antagonists: luciferase biochemical (cell-free) qHTS assay (AID 1645842); details: P450-Glo CYP2C9 enzyme assay, luciferin luminescence; series mostly up to 57.4 µM; further: nearly all actives have a fitted effect of over 55% in size
Sequence (P11712 whole entry, looked up): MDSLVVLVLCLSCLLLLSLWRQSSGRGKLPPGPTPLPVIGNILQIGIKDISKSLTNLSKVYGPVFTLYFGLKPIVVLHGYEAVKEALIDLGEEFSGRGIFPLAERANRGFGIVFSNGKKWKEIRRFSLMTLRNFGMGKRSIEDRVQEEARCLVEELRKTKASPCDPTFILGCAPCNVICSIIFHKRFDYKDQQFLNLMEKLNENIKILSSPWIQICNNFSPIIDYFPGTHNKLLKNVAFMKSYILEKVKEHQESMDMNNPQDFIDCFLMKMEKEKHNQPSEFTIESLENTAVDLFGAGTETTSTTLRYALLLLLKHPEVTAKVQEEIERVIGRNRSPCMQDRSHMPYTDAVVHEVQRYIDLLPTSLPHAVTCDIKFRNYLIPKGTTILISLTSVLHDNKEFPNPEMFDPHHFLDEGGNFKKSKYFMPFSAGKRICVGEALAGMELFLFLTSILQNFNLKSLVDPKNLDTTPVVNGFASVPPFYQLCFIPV
Procedure, shortened: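 Luminescence, after 20 min with luciferin detection reagent, reflected CYP2C9 turnover during a 1 h NADPH-driven reaction at 37C. Enzyme-substrate mix contained 0.4% bovine serum albumin and was preincubated with compound 10 min at room temperature.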
Potency means the concentration at half of the fitted maximal effect.

| Structure (SMILES) | Potency |
| --- | --- |
| O=C(CSc1nc2ccccc2n1Cc1cccc(F)c1)N1CCN(c2ccc(F)cc2)CC1 | 3.38 µM (active) |
| COc1ccc(NC(=O)CSc2ncc(-c3ccc(Cl)cc3)[nH]2)cc1OC | 0.849 µM (active) |
| CC(C)c1ccc(NC(=O)CSC2=Nc3ccccc3C3=NC(CC(=O)NC4CCCCC4)C(=O)N23)cc1 (centres undefined) | 12 µM (active) |
| Nc1nc(N)c(S(=O)(=O)c2ccccc2)c(Nc2ccc(Br)cc2)n1 | 4.77 µM (active) |
| CCOc1ccc(NC(=O)Cn2cc(C(=O)c3ccco3)c3ccccc32)cc1 | 4.77 µM (active) |
| Cc1ccc(-n2c(SCc3ccccc3F)nc3[nH]ncc3c2=O)cc1C | 13.5 µM (active) |
| CCOc1ccc(S(=O)(=O)NCc2ccc3c(c2)CCN3C(=O)c2ccc(C)cc2)cc1 | 0.301 µM (active) |
| COc1cc(=O)n2c(c1C(=O)NCc1ccc3c(c1)OCO3)CCN(C(=O)c1ccc(C)cc1C)CC2 | 19 µM (active) |
| CCOc1ccc2nc(N3CCC(C(=O)Nc4ccccc4CC)CC3)sc2c1 | 6.01 µM (active) |
| Cn1c(=O)c2c(nc(OC3CCN(C(=O)C4CC4)CC3)n2CCC(C)(C)C)n(C)c1=O | 12 µM (active) |
| COc1ccc(CNC(=O)c2nc(SCc3ccccc3F)ncc2Cl)cc1 | inactive |
| CCOc1cc(C(=O)Nc2ccc(-c3nc4ncccc4o3)cc2C)cc(OCC)c1OCC | 7.56 µM (active) |
| CCc1ccc(C2=CC(c3c(F)cccc3Cl)n3c(nc4ccccc43)N2)cc1 (centres undefined) | 5.35 µM (active) |
| C=C1CC[C@H](O)C/C1=C\C=C1/CCCC2(C)C1CCC2C(C)CCCC(C)C (some centres undefined) | 23.9 µM (active) |
| COc1ccc(C(C)=O)cc1CSc1nc(NCc2ccccc2)c2ccccc2n1 | 2.13 µM (active) |
| CN(C)[S+](=O)([O-])c1ccc([S+](=O)([O-])N(Cc2ccccc2)Cc2ccccn2)cc1 | 5.35 µM (active) |
| CC1(C#N)CCN(c2c(C(=O)N3CCC(C(=O)C4CC4)CC3)cnc3cc(F)c(F)cc23)CC1 | 9.52 µM (active) |
| CC1=C(C(=O)Nc2cccc(-c3ccn[nH]3)c2)C(c2ccccc2Cl)N=C(Nc2nc3ccccc3o2)N1 (centres undefined) | 0.477 µM (active) |
| Cc1cccc(C)c1NC(=O)Cn1cc(C(=O)c2ccco2)c2ccccc21 | 3.79 µM (active) |
| CCNC(=O)N1CCN(C(=O)c2cnc3cc(OC)ccc3c2N2CCC(C)(C#N)CC2)CC1 | 2.39 µM (active) |

| Structure (SMILES) | Potency |
| --- | --- |
| CC(=O)C1=C(c2ccc(Cl)c(Cl)c2)N(C(C)=O)n2cnnc2S1 | 2.39 µM (active) |
| COc1ccc(-n2nc3c(N4CCCC(C(=O)NCc5ccccc5C)C4)nnc(C)c3c2C)cc1 (centres undefined) | 0.477 µM (active) |
| Cc1cccc(Cc2c(C)nc3c(-c4ccccc4)c(C)[nH]n3c2=O)c1 | inactive |
| CCOC(=O)c1ccc(NC(=O)c2cc(=O)c3ccc(C)c(C)c3o2)cc1 | inactive |
| CC(C)(C)c1ccc(S(=O)(=O)c2cnc(SCC(=O)Nc3ccc(F)c(Cl)c3)[nH]c2=O)cc1 | 0.536 µM (active) |
| CCOCCCNC(=O)CCC(=O)NNc1nc2ccccc2c2nc(-c3ccccc3)nn12 | 3.38 µM (active) |
| Cc1cccc(N2CCN(C(=O)CCC(=O)NNc3nc4ccccc4c4nc(C)nn34)CC2C)c1 (centres undefined) | 9.52 µM (active) |
| COCCCNC(=O)CCC(=O)NNc1nc2ccccc2c2nc(-c3ccccc3)nn12 | 9.52 µM (active) |
| CC(=O)c1ccc(NC(=O)Cn2cc(S(=O)(=O)Cc3ccccc3Cl)c3ccccc32)cc1 | 1.69 µM (active) |
| CCOc1ccc(CNC(=O)Cn2c(=O)c3cccn3c3ccc(F)cc32)cc1OC | inactive |
| COc1cc(C(c2c(C)[nH][nH]c2=O)c2c(C)[nH][nH]c2=O)ccc1OC(=O)c1ccccc1OC | 8.49 µM (active) |
| CCc1nnc(NC(=O)CSc2nc3c([nH]c4ccccc43)c(=O)n2-c2ccc(OC)cc2)s1 | 4.25 µM (active) |
| CCCCn1cnc2cc(NCc3ccccc3Cl)ccc21 | 2.13 µM (active) |
| C=CC(C)(O)CCC=C(C)CCC=C(C)C (centres undefined) | 21.3 µM (active) |
| COC(=O)c1c(SCC(=O)Nc2ccccc2C(F)(F)F)[nH]c2ccc(Cl)cc2c1=O | 1.9 µM (active) |
| COc1ccc(NC(=O)CSc2nnc(NC(=O)NC3CCCCC3)s2)cc1OC | 21.3 µM (active) |
| COc1ccccc1NC(=O)Cn1c(=O)n(Cc2nc(-c3ccccc3)no2)c(=O)c2ccccc21 | 2.39 µM (active) |
| CCC(Sc1nc2nccnc2c(=O)n1Cc1ccc(C)cc1)C(=O)NC1CCCCC1 (centres undefined) | 9.52 µM (active) |
| COc1ccc(Cn2c(SCC(=O)N3CCN(c4ccc(F)cc4)CC3)nc3ccccc32)cc1 | 1.69 µM (active) |
